Among all 290,000 compounds or so, about 370 (0.13%) were called active.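 Rule for the calls: active = spots per cell inhibited over 60%, with over 100 cells counted and total cytoplasm intensity under 500,000; inconclusive = wells with under 100 cells, flagged as likely toxic; inactive = the rest.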 The sample as a whole holds a higher share of actives than the screen did. Entries with a potency or affinity are not part of this list.
These molecules were tested against G-protein coupled receptor 55 (Homo sapiens) (UniProt Q9Y2T6) (assay: inhibition of LPI-stimulated GPR55 beta-arrestin translocation – imaging, U2OS, beta-arrestin-GFP, LPI agonist, primary screen (AID 2013;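 note: U2OS cells stably carrying GPR55 and arrestin-GFP stimulated by 5 µM LPI near EC80; imaged beta-arrestin-GFP aggregate spots per cell after agonist stimulation; plate controls were LPI-stimulated DMSO wells for no effect and DMSO wells without LPI for full effect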)). Conditions: LPI antagonism, at 10 µM, active compounds read high.
Chain of G-protein coupled receptor 55 (Homo sapiens) (Q9Y2T6 whole entry, looked up): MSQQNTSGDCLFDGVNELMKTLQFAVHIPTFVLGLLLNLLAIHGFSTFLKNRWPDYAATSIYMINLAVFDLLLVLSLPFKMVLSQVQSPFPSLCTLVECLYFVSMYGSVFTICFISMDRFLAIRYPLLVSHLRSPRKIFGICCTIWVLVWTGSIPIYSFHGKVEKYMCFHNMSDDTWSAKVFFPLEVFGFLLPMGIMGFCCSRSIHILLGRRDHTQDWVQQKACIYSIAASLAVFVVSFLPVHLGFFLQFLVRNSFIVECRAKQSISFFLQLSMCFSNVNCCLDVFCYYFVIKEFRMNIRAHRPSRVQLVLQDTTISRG

| Structure (SMILES) | inhibition |
| --- | --- |
| CC1=CC(=C(C#N)C#N)C=C(C)N1CCN1CCN(C(=O)Nc2cccc(Cl)c2)CC1 | 3.5% (inactive) |
| Cc1cccn2c(=O)c3cc(C(=O)NC4CCCC4)c(=N)n(C4CCCCC4)c3nc12 | 19.8% (inactive) |
| COc1ccc(NC(=O)Cc2c(Cl)cccc2Cl)cn1 | 9% (inactive) |
| CCCCn1c(NC(C)=O)c(C#N)c2nc3ccccc3nc21 | 17% (inactive) |
| CCOC(=O)c1cn(CC2CC2)c2cc(F)c(F)cc2c1=O | -1.8% (inactive) |
| C=CCNC(=O)C1CCC(=O)N1S(=O)(=O)c1ccc(C)cc1 (stereo unspecified) | 9.3% (inactive) |
| CCCCC1(CC(=O)OCC)C(=O)N(c2ccccc2)N(c2ccccc2)C1=O | 17.5% (inactive) |
| COc1ccc(C(=O)NCC2(c3ccc(OC)c(OC)c3)CCCC2)c(OC)c1 | -8.5% (inactive) |
| C/C(=N\Nc1nc2ccccc2s1)c1ccc2c(c1)OCO2 | 11.7% (inactive) |
| COc1ccc(C2c3c(-c4ccccc4O)n[nH]c3C(=O)N2CCc2ccc(OC)c(OC)c2)cc1 (stereo unspecified) | 9.9% (inactive) |
| Cc1ccc(-c2ccccc2[C@@H]2C[C@H]3CN(C)C(=O)[C@]34CCCN24)o1 | -2.8% (inactive) |
| O=C(CCn1ccnc1)Nc1cc(Cl)ccc1O | 4.7% (inactive) |
| c1ccc(Nc2nc(NCc3ccco3)c3ccccc3n2)cc1 | 73.7% (active) |
| CC1(c2cc([N+](=O)[O-])cc([N+](=O)[O-])c2)CC(C)(C)N(C(=O)c2ccccc2)c2ccccc21 (stereo unspecified) | -0.2% (inactive) |
| CCCSC(=S)NC1CCS(=O)(=O)C1 (stereo unspecified) | 1.1% (inactive) |
| Cc1ccc(N/N=C(\C#N)C(=N)N2CCCCCC2)cc1 | -5% (inactive) |
| COc1ccc(S(=O)(=O)n2nc(-c3cc(OC)c(OC)c(OC)c3)cc2N)cc1OC | -6.7% (inactive) |
| CN(C)S(=O)(=O)N1CCN(C(=O)c2cccc(Br)c2)CC1 | 1.7% (inactive) |
| C=CCn1c(SCC(=O)Nc2ccc(F)cc2F)nc2c([nH]c3ccccc32)c1=O | -3.4% (inactive) |
| CCn1c(SCC(N)=O)nc2c1c(=O)n(C)c(=O)n2C | -11% (inactive) |
| c1cc2c3c(cccc3c1)C(N1CCCCCC1)=N2 | 17.5% (inactive) |
| COc1ccccc1C(c1nnnn1Cc1ccco1)N1CCN(c2cccc(C)c2C)CC1 (stereo unspecified) | 15.4% (inactive) |
| CCOC(=O)C1=C(O)C(=O)N(c2ccccc2)C1c1cccc([N+](=O)[O-])c1 (stereo unspecified) | -3.6% (inactive) |

| Structure (SMILES) | inhibition |
| --- | --- |
| CCOC(=O)c1cc2c(=O)n3cccc(C)c3nc2n(Cc2ccccc2Cl)c1=N | 85.6% (active) |
| CN(C)S(=O)(=O)c1ccc(N)c([N+](=O)[O-])c1 | 16.6% (inactive) |
| COc1ccc(-c2ccc(-c3nnc(Cc4ccc(OC)c(OC)c4)o3)cc2)cc1 | -4.2% (inactive) |
| CC(C)(C)c1ccc(S(=O)(=O)Nc2ccc(Cc3ccncc3)cc2)cc1 | 80.2% (active) |
| CCOc1ccc(OCc2ccc(C(=O)N3CCCCC3)o2)cc1 | 18.5% (inactive) |
| Cc1ccc(C(C)C)cc1S(=O)(=O)NCc1ccccn1 | 8.4% (inactive) |
| N#CC(C#N)=C1C=C2C=C(N3CCCCCC3)CCC2CC1 (stereo unspecified) | 23.3% (inactive) |
| Cc1csc(NC(=O)c2cccc(S(=O)(=O)N3CCN(C)CC3)c2)n1 | 5% (inactive) |
| Cc1ccc(OCc2cn3cccnc3n2)cc1 | 12.3% (inactive) |
| CC(C)NC(=O)C(=O)c1cn(C)c2ccccc12 | -10.8% (inactive) |
| COc1ccc(NC(=O)/C(Cl)=C(/Cl)S(=O)(=O)Cc2ccccc2)cn1 | 93.7% (active) |
| N=c1n(CC(=O)c2ccc([N+](=O)[O-])cc2)c2ccccc2n1Cc1ccccc1Cl | 8.7% (inactive) |
| Cc1ccc(Cn2c(=N)n(CC(=O)c3ccc([N+](=O)[O-])cc3)c3ccccc32)cc1 | 44.2% (inactive) |
| CCOC(=O)c1sc(NC(=O)c2cc(-c3ccccc3C)nc3ccccc23)c(C#N)c1C | -36.6% (inactive) |
| Nc1nonc1-n1nnc(C(=O)N/N=C/c2ccccc2Cl)c1-c1ccc2c(c1)OCO2 | -3.5% (inactive) |
| CC(C)(C)c1ccc(C(=O)Nc2ccc(O)c3c(=O)cc(-c4ccccc4Cl)oc23)cc1 | 18.3% (inactive) |
| Nc1ccc(N2CCCCC2)c(S(=O)(=O)Nc2ccc(Cl)cc2)c1 | 16.6% (inactive) |
| CCCCN(CC)C(=O)CSc1nc2c(sc(=S)n2-c2ccc(OCC)cc2)c(=O)[nH]1 | 6.8% (inactive) |
| CN(C)c1ccc(C(=O)OCC(=O)Nc2ccc(N3CCOCC3)cc2)cc1 | 0.2% (inactive) |
| COCCNC(=O)c1cccc2c1-c1ccccc1C2=O | 4% (inactive) |
| CCOc1ccccc1NC(=O)NC1(C(=O)NCc2cccnc2)CCCCC1 | 3.3% (inactive) |
| C[N+]1=C(/C=C/Nc2ccccc2Cl)C(C)(C)c2ccccc21 | 0.9% (inactive) |
| COc1ccc(-n2cnnc2SCC(=O)Nc2ccc(C(N)=O)cc2)cc1 | -2.8% (inactive) |
